Experimental data from the supplement of paper PMC3334620.
The full ranking holds about 33,000 sequences; the median of “E-score (-0.5 to 0.5)” is about -0.0059, and the highest 2% start at about 0.26. This excerpt belongs to a sample that is enriched for the highest values.

Molecular target: T1, Cin5 (UniProt P40917)
T1 sequence: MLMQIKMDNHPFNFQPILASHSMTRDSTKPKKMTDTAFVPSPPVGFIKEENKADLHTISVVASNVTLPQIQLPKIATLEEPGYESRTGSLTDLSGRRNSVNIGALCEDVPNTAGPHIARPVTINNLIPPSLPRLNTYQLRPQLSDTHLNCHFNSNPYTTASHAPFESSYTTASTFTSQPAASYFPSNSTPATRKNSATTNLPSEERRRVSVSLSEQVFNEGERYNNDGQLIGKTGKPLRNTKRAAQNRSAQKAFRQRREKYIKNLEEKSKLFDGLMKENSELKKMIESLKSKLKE
Assay: PBM E-score (8-mer binding enrichment) (E-score (-0.5 to 0.5)); higher = stronger / more preferred TF binding
Settings: protein concentration: 100 nM; construct: GST-full length
Summary of the method: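 Yeast transcription factors carrying a GST tag, as full-length proteins or DNA-binding domains, were produced by PURExpress in vitro transcription/translation. About 100-200 nM protein was applied to universal all-10-mer Agilent arrays, double-stranded by primer extension on fresh or once-stripped slides. Bound protein was detected with fluorescent anti-GST, and scans were normalised with masliner. The Universal PBM Analysis Suite gave each ungapped eight-base word, pooled with its reverse complement, an E-score, a modified Wilcoxon-Mann-Whitney statistic.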

Sequence	PBM E-score
CATTGCTC	-0.157
ACCGTACA	-0.108
GCCAGCCA	-0.193
ATGATCGA	0.0882
CCTAATAA	0.0783
TCATATGA	0.272
GTCAGCCA	0.07
CTGTCTAA	-0.0712
AGAGAGCC	-0.283
AAGTTGTA	0.178
CTGCTTTA	0.278
ACGTAAAG	0.191
CCACGGAC	-0.237
CAATATAG	0.225
ATGATAAA	0.188
AAGAGAAG	-0.0313
GTCGCGAC	0.317
ATGGCAAT	0.113
AGATGATA	0.212
ATAATACG	0.213
GATATTAA	0.282
CGAGATAA	0.255
CAAGCACG	-0.0414
AACATACG	0.171
CGGAAATC	0.137
CATTCTGG	0.0333

Sequence	PBM E-score
ATACGAAA	0.265
GTAACCCA	0.234
ATGATATC	0.167
GCCACATA	0.064
ATAATCAT	0.377
ATATCGAA	0.221
CATTATCC	0.276
ATTGGGTC	0.13
CTTAATAA	0.267
CGAATGAC	0.275
ATAGATTA	0.302
GTATCCAC	-0.00124
GTATTAAA	0.149
AAACCTTG	0.072
ATAGATAC	0.224
GGACTTAA	-0.15
CGCACGGC	0.001
AAGAGCCG	-0.187
CGTGCTGA	0.0279
GTGCTCGA	-0.0887
ATAAGCGG	0.206
ACATAATA	0.364
AAAATTAA	0.105
AGTATTCC	0.225
AAACAATT	0.154
AACTAGGT	0.118

Sequence	PBM E-score
GACATTAA	0.0285
CATACGTA	0.242
AGGCCACG	-0.155
CCCACAGC	-0.192
ATGGAATA	0.322
CCAAATTA	0.187
AACTATAG	0.051
CACGGTGG	0.0279
AGTAGCCG	0.0345
ATGTGAGC	-0.0106
ATTTATTA	0.306
CACTGAAC	0.0413
CCAGCAAG	-0.182
GTCACCGA	-0.12
ACGTAAGT	0.25
ACTATTAA	0.162
CACTATGG	-0.15
ATATCATG	0.0651
GCACTTTA	-0.0367
CTTACAAA	0.192
TCCGCTAA	-0.0291
TCACCTAA	0.142
AACCCATA	0.29
GACATAAA	0.239
GCATTAAA	0.0586
CCCACGTA	-0.0439

Sequence	PBM E-score
ATAACGTC	0.0919
CTGATGTA	0.266
GCGGCGCC	0.115
GATTACGC	0.301
AACCCTGA	0.131
AAGGTGAA	-0.0511
AGTGATTA	0.275
CGGCTTAG	-0.0489
GAACAGAC	0.0587
AAACATAG	-0.0763
CGATCACG	0.117
ACCACGCG	-0.0218
GCGACCGA	0.0144
ATATATAG	0.26
AGGGGTGC	-0.088
CACCCAGG	-0.237
GGTATACC	-0.0512
TATAATCA	0.342
GATATCCA	0.183
ATCGTAAA	0.0952
GCATTCGC	-0.157
GAAAGAAC	-0.0462
TAATGACA	0.237
GATGCTTA	0.0868
ACGTATCA	0.156
AGACCCAG	-0.097

Sequence	PBM E-score
ATATAAAA	0.154
CCCCACCC	0.153
GCATTCCA	-0.196
ATTCTTCG	0.138
AGAACTTC	-0.217
ATATAAAG	0.137
GTAAATCA	0.284
ACGAGAGA	-0.0604
ACTATTCC	0.0567
CATCGAAA	-0.0105
CTCGCAAA	-0.0438
CCGTTACG	0.0353
AATCCTAA	0.0229
CCATAAGC	0.215
CTATTACC	-0.0809
ACTTTTAG	-0.0275
CGTTCAAA	-0.0884
AAACATAA	0.199
AAACATAT	0.269
ATTATCTG	0.152
AACGCGCT	-0.0706
TATGGCCA	0.0804
CAGCTTAG	0.0588
AGCTTCCG	-0.0682
AATATAGA	0.186
ACAATCCA	0.209

Sequence	PBM E-score
ATGAATGC	0.167
ATACGTAC	-0.0222
AATTTATC	0.27
AATACAAG	0.294
CTTTCGCC	-0.0892
AAATGATT	0.294
CGTTTCCA	0.0865
TAAGCACA	0.314
CATAAGCA	0.336
TAGATCCA	-0.00386
CTTTAATA	0.122
CTTATTTA	0.164
AGGGCCAA	-0.313
CATAAGCG	0.267
GAGCGGCC	-0.239
ATATGAAC	0.132
GCCGCGAC	-0.086
AGCAAGCT	-0.156
ACACATAA	0.274
TTCCGGAA	0.248
CCCTAAGC	-0.145
CACTGAAA	0.108
TGGAGCCA	-0.184
CTAACTAA	0.15
AACATAAG	0.328
GATAACAA	0.1

Sequence	PBM E-score
ATTAGGGC	-0.0867
GGCTGCAC	-0.148
ACCATTCA	0.0437
ACGCAATA	0.209
CAAGACCA	-0.0752
ATAATATG	0.289
ATAACGTA	0.313
AGGTCGAC	0.102
TATGCTCA	0.132
GCAATTTA	0.137
AACAAGTT	0.0368
CAGATTCC	-0.0124
GCATATTA	0.246
AATGATTA	0.335
ACTAATCA	0.264
AATCTCCG	0.0667
CCACTTAA	0.0597
CCCACCCA	0.21
GTTGCTGA	0.12
ATGATAAT	0.272
CTAAGGCA	-0.173
AAAATCGC	0.0818
CATATATG	0.114
ACTTCCCG	-0.0152
AAGTAGAG	-0.126
GGGGTGTA	-0.208

Sequence	PBM E-score
AACATAAT	0.346
AGGTTAGC	-0.199
AACTGGAA	0.0471
ATTATGAA	0.258
CAGTATAA	0.284
GAGTATAA	0.181
ATAGTGTC	0.0674
GCGCGAGC	-0.0452
ATAAAGTC	0.113
TAATATGA	0.262
ATTCATTC	0.299
CATTACGC	0.0481
AAGCTAGA	-0.0103
CTCCCCAA	-0.00166
GCACCTAA	-0.0501
CTGGCTCA	0.0435
AATATATG	0.248
ATCGATTA	0.248
AGTGGAAA	0.0448
TAATATCA	0.26
ACAGTTGG	0.016
GTAATCAA	0.392
CCGCGGGC	0.0691
ACTATGTC	-0.0438
CAATAAGG	-0.0974
AACGATGT	0.0581

Sequence	PBM E-score
ACAACCGT	-0.172
AATGATTC	0.161
GATAGCAA	0.279
CTACTAAA	-0.0525
AACTGTCT	0.0125
AAGGTATA	-0.0348
CTAATGGC	-0.0137
GGGCGGTA	-0.169
ACGGAAAA	0.161
CCACGTAA	0.165
AAAATATC	0.189
CATATTTA	0.157
TAATGATA	0.298
CATAGTAA	0.279
ACTATAGT	0.174
GATATGTA	0.189
AGACTTAA	-0.139
ATACGAAT	0.0148
ATATATAA	0.335
GTCGCGAA	-0.0343
CAATATCA	0.108
AGCGGCTG	-0.125
AAACATAC	0.0238
ATTAATTG	0.193
CATCTCAA	0.0545
ATATAACA	0.284

Sequence	PBM E-score
AGACAATA	0.279
GTAAGCTA	0.36
CTGCTGAA	-0.212
TTTATAAA	0.259
ATCATAAG	0.204
GTAGTCAC	-0.185
ACTTCGCC	0.0471
ATTACCAG	0.18
TTATTAAA	0.278
CATCGTAA	0.0929
ACCCACCC	0.323
CGGCTTAC	0.358
ACCAGATC	-0.0659
GCACTGCA	-0.0484
CTTATTAA	0.299
CGATATGA	0.0193
ATATTAAA	0.35
AAATGGTA	0.268
CGACTGGA	-0.167
CGTGTTGA	-0.0277
GTACCGGA	-0.00967
TAACGTAA	0.415
CTTCGCCA	-0.137
ACGGCCGA	0.0311
AAAAGCCC	-0.0247
AATGCATG	0.183

Sequence	PBM E-score
AAACAGCA	0.0422
CACGGAGG	-0.173
GCTAATCA	0.212
AATAATGC	0.145
AACCCTGC	-0.0766
GGGACCAC	-0.174
GCTTAAGA	-0.0654
CCCGTTTA	0.069
ATGCTATC	-0.00354
CTTATTGA	0.125
ACGCTCAC	0.0871
AAGGGTAC	-0.137
CTCCGCCC	-0.173
CAGACGAA	0.286
AATTATCA	0.251
CGTGATTA	0.273
ATTCTTAG	-0.0605
CTAATATA	0.0911
CATTTATC	0.0882
AATTATTA	0.242
CAAAGATA	0.12
TATGTAAA	0.286
GAAGCGAA	-0.0046
ATTATCAG	0.119
CCGTCGCC	-0.0908
AGTTGAAA	-0.0098

Sequence	PBM E-score
ATCGAGTC	0.0696
GAAAGATA	0.31
CGGAACGA	0.287
ATCTGCGA	0.00217
CCGGTTTC	0.0044
ACTACTAC	0.00444
GTTACGTA	0.305
ATGACTAA	0.235
ATTGTTTG	0.168
ACATATTG	0.0935
ATAATCGC	0.187
CCCATCGC	0.0166
AATACATG	0.195
AGGTATCC	0.0225
AATAATTG	0.0887
ACCCTCAT	-0.136
CCTGGGAG	-0.176
ACGGGCAT	-0.0832
AGTTCGGC	-0.0604
ATCTATTA	0.321
AATGAAAC	0.169
AACAATAA	0.257
GCTCTTAC	0.021
ACATCAGC	0.0733
ACACATAG	-0.0306
GGAACCCA	-0.0933

Sequence	PBM E-score
AATAAGCA	0.176
CAACGCCA	-0.074
AGATGATG	0.27
ATGCGCAA	0.128
AGGGCCAC	-0.194
ACAACCCG	-0.0389
CCATGTAG	-0.00831
AAAAGGAC	0.0428
CCTGGTAC	-0.1
AGCGGGCG	-0.0666
AGGTGAAT	0.099
ATAAATTA	0.349
CTGTATTA	0.133
ATCAGTTG	0.209
TTAAGTAA	0.423
ATAAGGCG	0.0483
CACCTTGA	0.00105
GATGCAAC	-0.0342
TATCCCGA	0.125
AGCCACCT	-0.192
ACTTTGAG	-0.126
AAGAACAA	0.197
ATGAATAG	0.148
GCAATACA	0.274
CTATAATA	0.114
ATAGTTGC	0.272

Sequence	PBM E-score
ACTAATTC	0.204
ATAAAGTG	0.149
GTAAGCCA	0.264
AATTACAT	0.322
AACACTGT	-0.0444
ATTAAATC	0.205
AACCAAAA	0.204
GTAGGGAA	0.00147
AATTTTCC	0.289
GATGTAAA	0.13
ATAGATAA	0.267
AAATATCA	0.179
ACGCATAA	0.0967
